Results with a measured potency or affinity are listed apart.
Key:
Staphylococcus aureus = conditions: Concentration 32 ug.mL-1; ASSAY_TEST Inhibition of Bacterial Growth; detection method Absorption (OD600); MEDIA CAMHB; plate type 384well; NBS; CORNING #3640; time 18 hr
Escherichia coli = conditions: Concentration 32 ug.mL-1; ASSAY_TEST Inhibition of Bacterial Growth; detection method Absorption (OD600); MEDIA CAMHB; plate type 384well; NBS; CORNING #3640; time 18 hr

| Compound | Inhibition (Staphylococcus aureus) [%] | Inhibition (Escherichia coli) [%] |
| --- | --- | --- |
| COc1ccc2c(c1)cc(/C=C/[N+](=O)[O-])n2C | 10.15 | 1.2 |
| COc1ccc2c(c1)cc(C(=O)O)n2C | 20.8 | -7.03 |
| COc1cc(C=NNC(=O)Cc2c[nH]c3ccccc23)ccc1O | 8.14 | -0.45 |
| CC(=O)n1cc(/C=C2\N=C(c3ccccc3)OC2=O)c2ccccc21 | 15.78 | 15.77 |
| CCOC(=O)CCc1c[nH]c2ccccc12 | -15.79 | -15.2 |
| CCC(CC)NNC(=O)c1cc2ccccc2n1C | 11.92 | 13.68 |
| COc1cccc(-c2c(C#N)c(=O)oc3c2ccc2ccccc23)c1 | 13.24 | 14.42 |
| CC/C(C)=N/NC(=O)Cc1c[nH]c2ccccc12 | -7.02 | -3.01 |
| COC(=O)C(=Cc1ccc(OC)cc1)NC(=O)c1ccccc1 | 17.26 | 11.52 |
| Cn1c(C(=O)N2CCOCC2)cc2cc(OCCCC3CCN(Cc4ccccc4)CC3)ccc21 | 23.07 | -10.59 |
| COc1cccc(C=C2N=C(c3ccccc3)OC2=O)c1OC(C)=O | 5.66 | 4.51 |
| COc1ccc(C2C(C#N)=C(N)Oc3ccc4ccccc4c32)cc1 (stereo not drawn) | 37.68 | -4.54 |
| CSC1=NC(=Cc2cn(C(c3ccccc3)(c3ccccc3)c3ccccc3)c3ccccc23)C(=O)N1C | -1.08 | 9.28 |
| N#CC1(Br)C(=NBr)Oc2c(ccc3ccccc23)C1c1cccc([N+](=O)[O-])c1 (stereo not drawn) | 34.66 | -14.11 |
| N#Cc1cccnc1N | 27.07 | -3.89 |
| O=C1OC(c2ccccc2)=NC1=Cc1ccccc1Cl | 16.61 | 12.84 |
| COc1nc(N)c(C#N)cc1C#N | 18.25 | -3.66 |
| COc1ccc(-c2cc(-c3cc4c(OC)ccc(OC)c4nc3Cl)cc(=O)[nH]2)cc1 | 22.4 | -10.79 |
| O=C(O)/C(=C\c1ccccc1)NC(=O)c1ccccc1 | 14.68 | 10.16 |
| C#CCN(C)c1cc(Cl)nc(N)n1 | 26.35 | -8.33 |

| Compound | Inhibition (Staphylococcus aureus) [%] | Inhibition (Escherichia coli) [%] |
| --- | --- | --- |
| CCOC(=O)C1=C(C)Nc2nc3c(c(N)c2C1c1cccc(OC)c1)CCCC3 (stereo not drawn) | 17.18 | -19.26 |
| Cn1ccnc1C1c2ccc3ccccc3c2Oc2nc3c(c(N)c21)CCCCC3 (stereo not drawn) | 17.85 | -12.42 |
| C#CCNc1nc(NCC#C)c(C#N)cc1C#N | -5.55 | -10.16 |
| O=C(N/N=C/c1c[nH]c2ccccc12)c1ccc(Cl)cc1 | 3.32 | 9.43 |
| O=C1SC(SCc2ccccc2)=NC1=Cc1ccccc1 | 6.82 | 1.82 |
| Cc1nc(NO)c2c(C)nn(-c3ccccc3)c2n1 | 6.32 | 4.93 |
| N#CC1(Br)C(=NBr)Oc2c(ccc3ccccc23)C1c1ccccc1[N+](=O)[O-] (stereo not drawn) | 52.21 | -16.66 |
| CNC(=O)c1c(Cl)c2cc(OCc3ccccc3)ccc2n1C | 21.87 | -12.2 |
| CCOc1nc2nc(CCc3ccccc3)ccc2c(-c2ccccc2)c1C#N | 14.64 | -39.9 |
| CC(=O)NCCc1ccccc1 | 12.71 | 11.94 |
| N#Cc1cc(C#N)c(N2CCC(O)CC2)nc1N | 5.78 | -26.11 |
| O=C1SC(SCc2ccccc2)=NC1=Cc1ccc2c(c1)OCO2 | 0.74 | 10.84 |
| CC(=O)Oc1ccc(C=C2N=C(c3ccccc3)OC2=O)c(OC(C)=O)c1 | 7.39 | 7.35 |
| CCOC(=O)C1=C(C)OC(N)=C(C#N)C1c1ccccc1 (stereo not drawn) | 25.42 | -7.58 |
| Cc1nc(NCc2ccccc2)c2cnn(-c3ccccc3)c2n1 | 7.38 | 5.64 |
| O=C(N/N=C/c1c[nH]c2ccccc12)c1ccco1 | 13.11 | 12.98 |
| C#CCN(C)Cc1cc2cc(OCCCCC3CCN(Cc4ccccc4)CC3)ccc2n1C.Cl | 41 | -14.71 |
| Nc1c2c(nc3c1c1ccccc1n3Cc1ccccc1)CCCC2 | 17.35 | -10.77 |
| C=C1CN(C)c2ncc(C#N)c(=N)n21 | 2.81 | -21.82 |

From ChEMBL document CHEMBL4513135, “CO-ADD screening of IQOG CSIS (Spain) compounds”
